In the library only some 22% were active in any assay of this set; here they are far more common.
E-sel TNF inh = E-selectin induction blockers in HUVEC – imaging, immunofluorescence, high content, primary screen. HUVEC TNFa-induced E-selectin immunofluorescence. inhibition, % at 2 µM. hit rate 0.71% among 120,000;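 active = inhibition above the batch mean plus 3 SD, and confirmed as a hit on visual image review, cut at about 43% in these data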;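 note: 0% = TNF-stimulated DMSO wells and 100% = unstimulated control wells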
CYP2C9 act = human CYP2C9 activators, primary screen, biochemical, luminescence; recombinant CYP2C9, luciferin-H conversion; active compounds read high; factor 1 = untreated enzyme, 0 = blocked; activation factor at 5 µM; hit rate 1.4% among 96,000;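 active = activation factor of 2 or more for CYP2C9 at a 5 µM dose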;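 note: 0 = sulfaphenazole-blocked wells and 1 = vehicle-only wells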
Target sequence (P11712 whole entry, looked up): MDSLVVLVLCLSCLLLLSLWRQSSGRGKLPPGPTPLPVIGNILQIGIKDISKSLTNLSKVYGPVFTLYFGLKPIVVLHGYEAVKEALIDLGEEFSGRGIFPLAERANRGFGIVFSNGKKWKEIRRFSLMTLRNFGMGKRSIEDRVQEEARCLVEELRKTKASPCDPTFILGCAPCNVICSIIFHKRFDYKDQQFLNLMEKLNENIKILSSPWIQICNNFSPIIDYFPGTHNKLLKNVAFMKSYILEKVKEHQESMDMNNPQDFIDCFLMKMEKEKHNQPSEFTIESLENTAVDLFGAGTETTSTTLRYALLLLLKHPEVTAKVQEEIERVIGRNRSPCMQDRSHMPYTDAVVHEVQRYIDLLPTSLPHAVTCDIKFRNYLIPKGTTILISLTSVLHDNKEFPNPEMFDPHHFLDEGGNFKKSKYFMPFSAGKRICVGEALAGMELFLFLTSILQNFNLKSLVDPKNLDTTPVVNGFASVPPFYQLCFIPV
CYP2C9 inh = blockers of cytochrome P450 2C9 activity – biochemical, luminescence, ADME assay, primary screen | CYP2C9 Supersomes, luciferin-H conversion | inhibition, % at 5 µM | hit rate 20% among 96,000 | AID 777, 2007;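 active = blocking of liver enzyme CYP2C9 beyond about 50% at 5 µM, limit read from the data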
CYP2C19 act = human CYP2C19 activators, primary screen, biochemical, luminescence; AID 1025, 2008; 96,000 tested, under 10 active; recombinant CYP2C19, luciferin-H EGE luminescence; active compounds read high; 0 = fully inhibited enzyme, 1 = untreated enzyme; Cytochrome P450 2C19 (Homo sapiens), P33261; activation factor at 5 µM;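 active = activation factor of at least 2 at 5 µM in the primary screen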;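 note: 0 = wells with 2.5 mM tranylcypromine and 1 = vehicle-only wells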
cytoskel mod = modifiers of F-actin cytoskeleton organization, primary screen, imaging, HUVEC, phalloidin staining, high-content imaging. HUVEC TNFa F-actin phalloidin imaging. inhibition, % at 2 µM. hit rate 0.18% among 91,000;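 active = inhibition above the batch mean plus 3 SD and confirmed as a hit by visual image inspection, cut at about 30% in these data, passing the limit was not always enough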
CYP2C19 inhib = blockers of cytochrome P450 2C19 activity – biochemical, luminescence, ADME assay, primary screen. P33261. CYP2C19 Supersomes, luciferin-H EGE luminescence, 30 min. inhibition, % at 5 µM. hit rate 21% among 96,000;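 active = CYP2C19 inhibition above a set limit at 5 µM in the primary screen, cut at about 50% in these data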;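 note: plate controls were negative control wells for no effect and 2.5 mM tranylcypromine positive control for full effect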
Numbers without * were called inactive; nt = not tested or not shown.

SMILES	E-sel TNF inh	CYP2C9 act	CYP2C9 inh	CYP2C19 act	cytoskel mod	CYP2C19 inhib
COc1ccc(C(C)=O)cc1CSc1nnc(-c2ccccc2O)n1-c1ccccc1	10	0.5	53*	0.5	12	45
CNS(=O)(=O)c1cc(OC)ccc1OC	24	0.9	12	0.9	28	8
Cn1nc(N)nc1N1CCN(c2ccc(F)cc2)CC1	-3	nt	nt	nt	nt	nt
CC(C)NC(=O)CN(c1cccc([N+](=O)[O-])c1)S(=O)(=O)c1ccccc1	13	nt	nt	nt	nt	nt
N=c1oc2c3c4c(cc2cc1C(=O)Nc1ccccc1)CCCN4CCC3	31	0.9	7	0.9	43*	11
CCOC(=O)N1CCN(c2ncnc3c2oc2nc(C(C)C)c4c(c23)CCC4)CC1	-35	0.4	65*	0.1	nt	86*
Cc1cccc2cc(C(c3nnnn3CC3CCCO3)N3CCc4ccccc4C3)c(=O)[nH]c12 (stereo not given)	nt	0.4	60*	0.5	-2	47
Cc1nn2cc(-c3ccccc3)nc2s1	nt	1	1	0.8	0	22
CC(=O)Nc1ccc(S(=O)(=O)N2CCN=C2C)cc1	-17	1.1	-8	1	7	0
Cc1ccccc1-c1nc(-c2ccc(NC(=O)c3cccs3)cc2)no1	7	0.9	14	1	13	5
COc1ccc(C2=NOC(C(=O)NCCCn3ccnc3)C2)cc1 (stereo not given)	-11	0.2	84*	0.2	2	84*
O=C(CSc1nnc(-c2ccco2)n1Cc1ccccc1)c1ccc(F)cc1	nt	0.1	92*	0	nt	96*
CCN(CC)S(=O)(=O)c1ccc(Oc2ccccc2)cc1	-23	0.3	66*	0.7	-7	28
Cc1ccc(C(=O)CC2(O)C(=O)N(Cc3ccccc3)c3ccccc32)o1 (stereo not given)	11	1.2	-17	0.7	-9	31
CC(C)Nc1nnc(SCC(=O)Nc2ccc(F)cc2)s1	nt	0.3	70*	0.1	-22	91*
N#Cc1c(Cl)cccc1-n1ccnc1	-2	0.5	51*	0.6	-2	41
O=C(O)c1ccc(NC(CSCc2ccccc2F)C(=O)O)c([N+](=O)[O-])c1 (stereo not given)	-4	nt	nt	nt	nt	nt
COC(=O)c1ccc(C2C(C(=O)OC(C)C)=C(C)N=C3SCCC(=O)N32)cc1 (stereo not given)	nt	0.9	13	0.7	nt	30
COc1ccc(C(C(=O)NC2CCCC2)N(C(=O)c2ccco2)c2ccc3c(c2)OCO3)cc1OC (stereo not given)	2	0.9	5	1	26	-2
COc1ccc(OC)c(-c2cc(C(=O)N3CCN(c4ccccc4)CC3)no2)c1	nt	0.8	24	0.2	-15	76*
O=C(c1ccccc1F)N1CCN(c2ccccc2F)CC1	91*	0.7	32	0.3	nt	68*
Cc1cccc(-n2c(=O)[nH]c3c(C(N)=O)nc(CC(C)C)nc32)c1	nt	0.9	6	1	-15	-3
COc1cccc(-c2nnc(SCc3nc4ccccc4s3)n2C)c1	nt	0.7	29	0.2	-3	81*
O=Cc1nc(-c2ccccc2Cl)n2ccccc12	17	2.2*	-120	0.7	-1	35
O=c1cc(CO)occ1OCc1ccccc1	20	1.1	-7	1.1	10	-11
SMILES	E-sel TNF inh	CYP2C9 act	CYP2C9 inh	CYP2C19 act	cytoskel mod	CYP2C19 inhib
COc1ccc(CCNC2CC(=O)N(CCc3ccc(OC)c(OC)c3)C2=O)cc1 (stereo not given)	-4	1	4	0.8	nt	21
O=C(CN1C(=O)c2ccccc2C1=O)Nc1ccccc1C(=O)NC1CCCCC1	nt	0.3	65*	1	-7	-4
O=C(c1ccccc1)c1ccc(CN2C(=O)c3ccccc3C2=O)o1	11	0.2	85*	0.1	-10	91*
CCn1c(CSc2nc3ccccc3[nH]2)n[nH]c1=S	-3	0.7	35	0.4	-20	56*
Cn1cc(S(=O)(=O)CC(=O)Nc2ccc(Br)cc2)c2ccccc21	6	1	-1	0	-4	99*
COc1ccc(Br)cc1/C=c1\sc2nc(-c3ccco3)nn2c1=O	nt	0.4	61*	0.4	nt	62*
NC(=O)c1ccsc1NC(=O)Cc1ccc([N+](=O)[O-])cc1	15	nt	nt	nt	nt	nt
Cc1ccc(S(=O)(=O)N2CCCC(C(=O)N(Cc3cccs3)C3CC3)C2)cc1 (stereo not given)	nt	1.5	-50	0	nt	99*
CCn1c(-c2ccccc2)c[nH]c1=S	3	0.7	31	0.4	7	58*
O=C(CCn1c(=S)[nH]c2cc3c(cc2c1=O)OCO3)N1CCc2ccccc2C1	9	0.2	79*	0.1	-9	91*
COc1ccc(/C=C(\NC(=O)c2ccc([N+](=O)[O-])cc2)C(=O)N2CCOCC2)cc1	-8	nt	nt	nt	nt	nt
O=C1C2C(C(=O)N1c1ccncc1)C1C=CC2C12CC2 (stereo not given)	-3	0.3	75*	0.1	-7	92*
CSc1nc(Oc2ccc(=O)[nH]n2)nc(N(C)C)n1	nt	1	4	0.9	nt	10
CCOc1cc2[nH]c(=O)n(Cc3cccc(OC)c3)c(=O)c2cc1OCC	-10	0.9	7	1	18	-4
CCc1nnc(NC(=O)[C@@H]2CCCN2S(=O)(=O)c2ccc3c(c2)OCCO3)s1	-20	0.6	45	0.8	16	16
COc1cc(CNCc2ccccn2)ccc1OCC(=O)NC(C)(C)C	7	nt	nt	nt	nt	nt
Cc1ccc(CNC(=O)CCCOc2cc(=O)n(C)c3ccccc23)o1	nt	1.3	-26	0.9	2	8
CCN(CC)CCNC(=O)c1ccccc1N	-1	0.4	56*	0.3	22	67*
COC(=O)C1C(=O)NC(SC)=C(C#N)C1c1ccccc1F (stereo not given)	-11	nt	nt	nt	13	nt
Cc1ccc(-n2nnnc2SCc2nnc(-c3ccccc3Br)o2)c(C)c1	-42	0.4	56*	0.3	nt	66*
COc1ccc(S(=O)(=O)N2CCOCC2)cc1C(=O)Nc1cc(C)on1	-4	1.3	-31	1.1	4	-11
CCCN(CCC)S(=O)(=O)c1ccc(C(=O)N2CCCc3ccccc32)cc1	-2	0.1	86*	0.8	-16	21
CCCc1cc2c(cc1NC(=O)c1ccc(C)cc1)OCO2	-36	0.6	41	0	12	98*
C=C(C)Cn1c(Sc2nc3ccccc3[nH]2)nc2c1c(=O)[nH]c(=O)n2C	nt	0.7	33	0.1	4	88*
COC(=O)C1C(=O)c2c(n[nH]c2C)CC1(C)C (stereo not given)	-13	1.1	-10	1.1	-7	-12
COC(=O)[C@@]1(Cc2ccc(F)cc2)[C@H]2c3cc(C(=O)N(C)C)n(Cc4nc5ccccc5[nH]4)c3C[C@H]2CN1C(=O)c1ccccc1	22	nt	nt	nt	nt	nt
CCc1nc(N2CCCC(C)C2)c2oc3ccccc3c2n1 (stereo not given)	-1	0.6	36	0.6	3	40
COc1ccc(Cl)cc1N(CC(=O)N1CCN(Cc2ccccc2)CC1)S(C)(=O)=O	nt	0.9	12	0.5	-28	55*
CC(=O)Oc1ccc(S(=O)(=O)c2ccc(OC(C)=O)cc2)cc1	9	nt	nt	nt	nt	nt

Assay outcomes deposited in PubChem by several laboratories.
